Test results from article PMC4336329 (PLoS ONE, 2015).
Among all 310,000 compounds or so, about 14,000 (4.5%) showed an effect of 50% or more. The effect is printed as a negative number. The sample holds strong results, similar compounds and a random draw of the others, so the mix is not that of the screen.

What follows are compounds tested against human ether-à-go-go-related gene (hERG) potassium channel (human, UniProt Q12809) (assay: primary screen, population patch clamp on CHO cells stably expressing hERG; higher = less effect of the substance).
Chain of human ether-à-go-go-related gene (hERG) potassium channel (Q12809 whole entry, looked up): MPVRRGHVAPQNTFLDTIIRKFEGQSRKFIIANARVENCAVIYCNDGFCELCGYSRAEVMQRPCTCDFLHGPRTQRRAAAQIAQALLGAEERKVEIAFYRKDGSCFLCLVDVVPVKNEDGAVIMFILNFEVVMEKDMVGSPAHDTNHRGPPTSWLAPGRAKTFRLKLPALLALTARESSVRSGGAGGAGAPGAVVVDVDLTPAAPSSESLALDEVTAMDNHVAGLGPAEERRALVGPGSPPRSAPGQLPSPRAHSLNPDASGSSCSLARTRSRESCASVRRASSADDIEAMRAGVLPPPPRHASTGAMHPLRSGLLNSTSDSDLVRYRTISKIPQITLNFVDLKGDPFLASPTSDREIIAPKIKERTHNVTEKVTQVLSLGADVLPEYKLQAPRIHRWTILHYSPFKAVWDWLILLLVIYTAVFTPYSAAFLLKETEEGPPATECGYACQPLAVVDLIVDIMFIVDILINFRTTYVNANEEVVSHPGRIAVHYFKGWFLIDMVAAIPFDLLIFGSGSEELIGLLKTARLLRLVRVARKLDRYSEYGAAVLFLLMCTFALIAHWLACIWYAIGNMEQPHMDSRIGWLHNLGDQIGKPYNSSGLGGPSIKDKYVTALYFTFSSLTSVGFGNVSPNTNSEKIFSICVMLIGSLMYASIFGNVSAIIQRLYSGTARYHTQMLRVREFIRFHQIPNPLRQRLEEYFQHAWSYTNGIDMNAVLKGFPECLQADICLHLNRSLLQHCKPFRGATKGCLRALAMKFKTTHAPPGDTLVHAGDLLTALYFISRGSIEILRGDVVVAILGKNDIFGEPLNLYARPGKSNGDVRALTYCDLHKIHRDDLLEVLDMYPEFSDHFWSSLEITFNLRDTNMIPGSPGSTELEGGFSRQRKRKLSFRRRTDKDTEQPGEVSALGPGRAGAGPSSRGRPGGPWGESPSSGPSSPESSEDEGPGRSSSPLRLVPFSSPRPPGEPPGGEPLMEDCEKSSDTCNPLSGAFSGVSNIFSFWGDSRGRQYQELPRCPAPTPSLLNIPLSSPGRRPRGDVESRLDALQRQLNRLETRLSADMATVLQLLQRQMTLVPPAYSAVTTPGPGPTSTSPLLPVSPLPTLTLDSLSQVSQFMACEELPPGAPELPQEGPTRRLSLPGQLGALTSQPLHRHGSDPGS
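Also: peak tail current of the secondary pulse compared with the same well before compound.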

Question: Which “hERG current change (%, negative = inhibition) at 10uM” value does the source give for CCC(=O)c1cn(Cc2ccccc2)c2ccccc12 here?
Answer: -7.05%

Question: CCC1=NN(C(=O)c2ccccc2Br)C(O)(c2ccc(Br)cc2)C1 (stereo not shown) was tested. Which “hERG current change (%, negative = inhibition) at 10uM” value did it give?
Answer: 25.2%

Question: How did the “hERG current change (%, negative = inhibition) at 10uM” value turn out when CCn1cc(C(=O)OCC(=O)N2C(C)CCCC2C)c(=O)c2ccc(C)nc21 (stereo not shown) was run?
Answer: 11%

Question: How did the “hERG current change (%, negative = inhibition) at 10uM” value turn out when O=C(Nc1ccccc1)c1ccc(Br)o1 was run?
Answer: 3.15%

Question: C[C@H]1CCC(=O)N([C@H](COc2ccccc2)Cc2ccccc2)CC1 was tested. Which “hERG current change (%, negative = inhibition) at 10uM” value did it give?
Answer: -42.7%

Question: O=C1CC2(CCN(C(=O)c3ccc([N+](=O)[O-])cc3)CC2)Oc2ccccc21 was tested. Which “hERG current change (%, negative = inhibition) at 10uM” value did it give?
Answer: -87.9%

Question: With CCOc1ccc(NC(=O)CN(C)C(=O)C2CCN(c3ncnc4sc(C)c(C)c34)CC2)cc1OCC as the compound, how does the “hERG current change (%, negative = inhibition) at 10uM” value read?
Answer: -58.2%

Question: Which “hERG current change (%, negative = inhibition) at 10uM” value does the source give for CN(C)S(=O)(=O)c1ccc(C(=O)Nc2nnc(-c3ccco3)o2)cc1 here?
Answer: 12.4%

Question: Which “hERG current change (%, negative = inhibition) at 10uM” value does the source give for CCN(CC)S(=O)(=O)c1ccc(N2CCOCC2)c(NC(=O)COc2ccccc2C#N)c1 here?
Answer: -3.3%

Question: How did the “hERG current change (%, negative = inhibition) at 10uM” value turn out when COc1cc(CN2CCC(C(=O)NCCC(C)C)CC2)ccc1OCc1ccccc1.O=C(O)C(=O)O was run?
Answer: -67.8%

Question: How did the “hERG current change (%, negative = inhibition) at 10uM” value turn out when Cc1cc([N+](=O)[O-])ccc1NCc1ccc2c(c1)OCCO2 was run?
Answer: 5.37%

Question: Oc1ccc(CCc2n[nH]c(=S)n2-c2ccc(F)cc2)cc1 was tested. Which “hERG current change (%, negative = inhibition) at 10uM” value did it give?
Answer: -22.2%

Question: For CC(C)(O)[C@H]1Cc2cc3ccc(=O)oc3cc2O1, which “hERG current change (%, negative = inhibition) at 10uM” value is on record?
Answer: 21.2%

Question: How did the “hERG current change (%, negative = inhibition) at 10uM” value turn out when CCCOP(=O)(c1ccc(N(C)C)cc1)C(O)c1cc(OC)ccc1OC (stereo not shown) was run?
Answer: 0.331%

Question: With CCOc1ccccc1NC(=O)Cn1c(=O)c2ccccc2n(CC)c1=O as the compound, how does the “hERG current change (%, negative = inhibition) at 10uM” value read?
Answer: -11.7%

Question: With COC(=O)CSc1nnc(C)c(=O)[nH]1 as the compound, how does the “hERG current change (%, negative = inhibition) at 10uM” value read?
Answer: 2%

Question: How did the “hERG current change (%, negative = inhibition) at 10uM” value turn out when COc1ccc(-c2cc(C)no2)cc1S(=O)(=O)N(C)c1ccc(C)c(C)c1 was run?
Answer: -1.83%

Question: Which “hERG current change (%, negative = inhibition) at 10uM” value does the source give for CC(=O)N(c1ccccc1)c1nc(C)cc(C)c1C#N here?
Answer: 12.1%

Question: Which “hERG current change (%, negative = inhibition) at 10uM” value does the source give for Cc1cccc(N2CCN(C(=O)CC(NC(=O)c3ccccc3Cl)c3ccccc3)CC2)c1C (stereo not shown) here?
Answer: -59.9%

Question: How did the “hERG current change (%, negative = inhibition) at 10uM” value turn out when c1ccc(CN2CCN(c3ncccn3)CC2)cc1 was run?
Answer: 11.6%

Question: For CCCCn1nc(C(=O)Nc2cc(C(F)(F)F)ccc2N2CCOCC2)ccc1=O, which “hERG current change (%, negative = inhibition) at 10uM” value is on record?
Answer: -83.7%

Question: With CCCc1ccc2oc(C(=O)N(C)Cc3cnccn3)c(C)c2c1 as the compound, how does the “hERG current change (%, negative = inhibition) at 10uM” value read?
Answer: -10.9%

Question: With Cn1ncnc1SCc1cn2cccnc2n1 as the compound, how does the “hERG current change (%, negative = inhibition) at 10uM” value read?
Answer: 14.2%

Question: Which “hERG current change (%, negative = inhibition) at 10uM” value does the source give for CCCOc1ccc(NC(=O)C2CC(=O)N3CCCN=C3S2)cc1 (stereo not shown) here?
Answer: -11%

Question: Which “hERG current change (%, negative = inhibition) at 10uM” value does the source give for O=C(NC1CCCCC1)c1ccc(COc2ccccc2)o1 here?
Answer: 2.32%
